# In the supplement of paper PMC8728848:
# The sample as a whole holds a higher share of the strongest signals than the screen did.
# B1: Gal 8 (Homo sapiens) (protein)
# chain: MLSLNNLQNIIYNPVIPYVGTIPDQLDPGTLIVICGHVPSDADRFQVDLQNGSSVKPRADVAFHFNPRFKRAGCIVCNTLINEKWGREEITYDTPFKREKSFEIVIMVLKDKFQVAVNGKHTLLYGHRIGPEKIDTLGIYGKVNIHSIGFSFSSDLQSTQASSLELTEISRENVPKSGTPQLQTVSPSWDLQGHGSETFCSVLWTRVFLEIAFCRPIGLTVASFQSLPFAARLNTPMGPGRTVVVKGEVNANAKSFNVDLLAGKSKDIALHLNPRLNIKAFVRNSFLQESWGEEERNITSFPFSPGMYFEMIIYCDVREFKVAVNGVHSLEYKHRFKELSSIDTLEINGDIHLLEVRSW
# Tests used:
# Assay in all cases: glycan array binding signal (z-score within array); higher = stronger binding
# Conditions in all cases: glycan notation: IUPAC condensed, linker removed
# [1] = molecular target: GalNAc(b1-4)GlcNAc(b1-2)Man(a1-3)[GalNAc(b1-4)GlcNAc(b1-2)Man(a1-6)]Man(b1-4)GlcNAc(b1-4)GlcNAc
# Method in brief: (§1)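 Glycan array binding is given as a within-array Z-score, which can be read as non-binding when negative. The arrays, 3228 of them, came from the Consortium for Functional Glycomics database and were retained only where the protein sequence was available. Z-scores were averaged across arrays of the same protein sequence at different concentrations or buffers and across linkers.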
# [2] = molecular target: GlcNAc(b1-2)[GlcNAc(b1-4)]Man(a1-3)[GlcNAc(b1-2)Man(a1-6)]Man(b1-4)GlcNAc(b1-4)GlcNAc
# Method in brief: as §1
# GlcNAc(b1-3)Gal(b1-4)Glc = molecular target: GlcNAc(b1-3)Gal(b1-4)Glc
# Method in brief: as §1
# [3] = molecular target: GlcNAc(b1-3)Gal(b1-4)GlcNAc(b1-3)Gal(b1-4)GlcNAc(b1-2)[GlcNAc(b1-3)Gal(b1-4)GlcNAc(b1-3)Gal(b1-4)GlcNAc(b1-6)]Man(a1-6)[GlcNAc(b1-3)Gal(b1-4)GlcNAc(b1-3)Gal(b1-4)GlcNAc(b1-2)Man(a1-3)]Man(b1-4)GlcNAc(b1-4)[Fuc(a1-6)]GlcNAc
# Method in brief: as §1
# [4] = molecular target: GlcNAc(b1-3)Gal(b1-4)GlcNAc(b1-3)Gal(b1-4)GlcNAc(b1-3)Gal(b1-4)GlcNAc(b1-2)[GlcNAc(b1-3)Gal(b1-4)GlcNAc(b1-3)Gal(b1-4)GlcNAc(b1-3)Gal(b1-4)GlcNAc(b1-6)]Man(a1-6)[GlcNAc(b1-3)Gal(b1-4)GlcNAc(b1-3)Gal(b1-4)GlcNAc(b1-3)Gal(b1-4)GlcNAc(b1-2)Man(a1-3)]Man(b1-4)GlcNAc(b1-4)[Fuc(a1-6)]GlcNAc
# Method in brief: as §1
# [5] = molecular target: GlcNAc(b1-3)Gal(b1-4)GlcNAc(b1-3)Gal(b1-4)GlcNAc(b1-3)Gal(b1-4)GlcNAc(b1-3)Gal(b1-4)GlcNAc(b1-2)[GlcNAc(b1-3)Gal(b1-4)GlcNAc(b1-3)Gal(b1-4)GlcNAc(b1-3)Gal(b1-4)GlcNAc(b1-3)Gal(b1-4)GlcNAc(b1-6)]Man(a1-6)[GlcNAc(b1-3)Gal(b1-4)GlcNAc(b1-3)Gal(b1-4)GlcNAc(b1-3)Gal(b1-4)GlcNAc(b1-3)Gal(b1-4)GlcNAc(b1-2)Man(a1-3)]Man(b1-4)GlcNAc(b1-4)[Fuc(a1-6)]GlcNAc
# Method in brief: as §1
# [6] = molecular target: GlcNAc(b1-3)[GlcNAc(b1-6)]Gal(b1-4)GlcNAc
# Method in brief: as §1
# [7] = molecular target: GlcNAc(b1-3)[GlcNAc(b1-6)]GlcNAc(b1-4)GlcNAc
# Method in brief: as §1
# [8] = molecular target: GlcNAc(b1-4)Gal(b1-4)GlcNAc
# Method in brief: as §1
# [9] = molecular target: GlcNAc(b1-4)GlcNAc(b1-4)GlcNAc(b1-4)GlcNAc(b1-4)GlcNAc(b1-4)GlcNAc
# Method in brief: as §1
# [10] = molecular target: Man(a1-3)[Man(a1-6)]Man(b1-4)GlcNAc(b1-4)[Fuc(a1-6)]GlcNAc
# Method in brief: as §1
# [11] = molecular target: Neu5Ac(a2-3)Gal(b1-3)GalNAc(b1-3)Gal(a1-4)Gal(b1-4)Glc
# Method in brief: as §1
# [12] = molecular target: Neu5Ac(a2-3)Gal(b1-3)GlcNAc(b1-2)Man(a1-3)[Neu5Ac(a2-3)Gal(b1-3)GlcNAc(b1-2)Man(a1-6)]Man(b1-4)GlcNAc(b1-4)GlcNAc
# Method in brief: as §1
# [13] = molecular target: Neu5Ac(a2-3)Gal(b1-4)GlcNAc(b1-2)[Neu5Ac(a2-3)Gal(b1-4)GlcNAc(b1-4)]Man(a1-3)[GlcNAc(b1-4)][Neu5Ac(a2-3)Gal(b1-4)GlcNAc(b1-4)Man(a1-6)]Man(b1-4)GlcNAc(b1-4)GlcNAc
# Method in brief: as §1
# [14] = molecular target: Neu5Ac(a2-3)Gal(b1-4)GlcNAc(b1-3)Gal(b1-4)GlcNAc(b1-3)Gal(b1-4)GlcNAc
# Method in brief: as §1
# [15] = molecular target: Neu5Ac(a2-3)Gal(b1-4)GlcNAc(b1-6)[Gal(b1-3)]GalNAc
# Method in brief: as §1
# [16] = molecular target: Neu5Ac(a2-6)Gal(b1-4)GlcNAc(b1-2)Man(a1-6)[Man(a1-3)]Man(b1-4)GlcNAc(b1-4)GlcNAc
# Method in brief: as §1
# [17] = molecular target: Neu5Ac(a2-6)Gal(b1-4)GlcNAc(b1-3)Gal(b1-4)[Fuc(a1-3)]GlcNAc(b1-3)Gal(b1-4)[Fuc(a1-3)]GlcNAc
# Method in brief: as §1
# [18] = molecular target: Neu5Ac(a2-8)Neu5Ac(a2-3)[Gal(b1-3)GalNAc(b1-4)]Gal(b1-4)Glc
# Method in brief: as §1
# [19] = molecular target: Neu5Ac(a2-8)Neu5Ac(a2-3)[GalNAc(b1-4)]Gal(b1-4)Glc
# Method in brief: as §1
# [20] = molecular target: Neu5Ac(a2-8)Neu5Ac(a2-8)Neu5Ac
# Method in brief: as §1
binder,measurement,setting,value
B1,glycan array binding signal (z-score),[1],-0.353
same,glycan array binding signal (z-score),[2],-0.354
same,glycan array binding signal (z-score),GlcNAc(b1-3)Gal(b1-4)Glc,-0.338
same,glycan array binding signal (z-score),[3],5.71
same,glycan array binding signal (z-score),[4],4.87
same,glycan array binding signal (z-score),[5],6.06
same,glycan array binding signal (z-score),[6],-0.41
same,glycan array binding signal (z-score),[7],-0.727
same,glycan array binding signal (z-score),[8],-0.2
same,glycan array binding signal (z-score),[9],-0.392
same,glycan array binding signal (z-score),[10],-0.357
same,glycan array binding signal (z-score),[11],0.798
same,glycan array binding signal (z-score),[12],-0.328
same,glycan array binding signal (z-score),[13],-0.314
same,glycan array binding signal (z-score),[14],2.12
same,glycan array binding signal (z-score),[15],-0.143
same,glycan array binding signal (z-score),[16],-0.357
same,glycan array binding signal (z-score),[17],-0.378
same,glycan array binding signal (z-score),[18],-0.355
same,glycan array binding signal (z-score),[19],-0.398
same,glycan array binding signal (z-score),[20],-0.396
